Test [1] has as its system Plasmodium falciparum Sir2 (PF13_0152, Sir2A). Briefly: Plasmodium falciparum Sir2A binding compounds – biochemical, small-molecule microarray, 635 nm fluorescence, primary screen (AID 1098).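 Also: score merges spot fluorescence intensity with its signal-to-noise ratio.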 As to conditions: fluorescence 635 nm, higher = more signal.
Test [2] in a line: probe aDKK1 binding to arrayed compounds – biochemical, biotinylated probe, 635/667 nm fluorescence, primary screen (AID 1099).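 Also: score merges 667nm spot fluorescence with signal to noise across triplicate slides; reference of the scale not given here.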 As to conditions: small-molecule microarray, higher = more signal.
Test [3] in a line: probe aCHRDL2 binding to arrayed compounds – biochemical, biotinylated probe, 635/667 nm fluorescence, primary screen (AID 1100). As to conditions: small-molecule microarray, higher = more signal.
A short description of test [4]: change in splice reporter luminescence, either direction, cell-based, HEK293, spliceosome inhibition project, primary screen (AID 1101).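 Also: HEK293 cells carrying a splicing-competent luciferase reporter gene; test concentration not given here.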 Conditions: HEK293 splicing luciferase reporter, 24 h, higher = more signal, called active from +8 up or from −8 down. For orientation: Reporter assays use an easily measured gene product as a stand-in for the process of interest.
For test [5], the target named is Fibroblast growth factor 10 (Homo sapiens) (UniProt O15520). The test is described as follows: compounds binding fibroblast growth factor 10 – biochemical, small-molecule microarray, 635 nm fluorescence, primary screen (AID 1102). Conditions: FGF10 binding, fluorescence 635 nm, higher = more signal.
Fibroblast growth factor 10 (Homo sapiens), sequence (O15520 whole entry, looked up): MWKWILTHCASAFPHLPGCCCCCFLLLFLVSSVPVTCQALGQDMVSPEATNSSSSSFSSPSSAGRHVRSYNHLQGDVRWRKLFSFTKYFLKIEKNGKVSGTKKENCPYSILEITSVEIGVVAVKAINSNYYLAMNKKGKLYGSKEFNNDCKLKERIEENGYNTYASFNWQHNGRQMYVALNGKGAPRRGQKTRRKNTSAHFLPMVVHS
The test system of test [6] is glycogen synthase kinase-3 (GSK3A per assay name; protocol says GSK3B). Briefly: compounds binding glycogen synthase kinase-3 – biochemical, small-molecule microarray, 635 nm fluorescence, GSK3A, primary screen (AID 1103). Also: the record names both GSK3A and GSK3B. As to conditions: fluorescence 635 nm, higher = more signal.
The target of test [7] is Epidermal growth factor receptor (Homo sapiens) (UniProt P00533). The test is described as follows: compounds binding epidermal growth factor receptor – biochemical, small-molecule microarray, 635 nm fluorescence, primary screen (AID 1104).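 Also: score merges 667 nm emission intensity with spot signal to noise over triplicate slides.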 As to conditions: EGFR binding, higher = more signal.
Epidermal growth factor receptor (Homo sapiens), sequence (P00533 whole entry, looked up): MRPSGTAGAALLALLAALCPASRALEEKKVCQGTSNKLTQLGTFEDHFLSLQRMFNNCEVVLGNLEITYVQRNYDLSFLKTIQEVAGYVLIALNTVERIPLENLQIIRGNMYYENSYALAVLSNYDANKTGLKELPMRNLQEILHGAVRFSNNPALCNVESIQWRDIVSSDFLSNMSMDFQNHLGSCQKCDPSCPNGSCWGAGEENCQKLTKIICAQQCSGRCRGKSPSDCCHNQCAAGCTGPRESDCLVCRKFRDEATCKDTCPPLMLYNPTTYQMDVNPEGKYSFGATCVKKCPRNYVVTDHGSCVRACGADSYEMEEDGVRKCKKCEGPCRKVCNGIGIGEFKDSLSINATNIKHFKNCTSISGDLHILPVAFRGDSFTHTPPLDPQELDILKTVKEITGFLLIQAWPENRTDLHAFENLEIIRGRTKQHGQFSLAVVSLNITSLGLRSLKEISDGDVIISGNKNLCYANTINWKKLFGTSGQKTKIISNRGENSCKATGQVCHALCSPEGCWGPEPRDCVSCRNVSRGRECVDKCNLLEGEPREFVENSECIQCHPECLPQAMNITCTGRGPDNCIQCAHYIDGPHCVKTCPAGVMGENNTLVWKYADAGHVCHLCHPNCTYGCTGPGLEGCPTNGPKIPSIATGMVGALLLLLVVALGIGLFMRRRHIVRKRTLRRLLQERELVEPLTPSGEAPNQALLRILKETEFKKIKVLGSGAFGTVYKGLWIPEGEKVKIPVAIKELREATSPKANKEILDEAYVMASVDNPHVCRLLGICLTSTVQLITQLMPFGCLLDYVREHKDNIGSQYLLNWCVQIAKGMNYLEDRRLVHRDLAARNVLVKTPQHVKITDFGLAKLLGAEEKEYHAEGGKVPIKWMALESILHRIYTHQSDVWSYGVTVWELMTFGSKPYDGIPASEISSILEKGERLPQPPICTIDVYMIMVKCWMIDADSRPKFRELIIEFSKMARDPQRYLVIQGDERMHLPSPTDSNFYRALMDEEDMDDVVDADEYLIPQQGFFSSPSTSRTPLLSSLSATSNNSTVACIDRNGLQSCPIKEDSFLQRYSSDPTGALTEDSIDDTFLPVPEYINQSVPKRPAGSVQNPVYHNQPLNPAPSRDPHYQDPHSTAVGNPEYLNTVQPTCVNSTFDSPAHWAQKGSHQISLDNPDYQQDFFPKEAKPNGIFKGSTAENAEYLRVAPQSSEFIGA
Test [8] addresses Follistatin-related protein 3 (Homo sapiens) (UniProt O95633). The test is described as follows: compounds binding follistatin-related protein 3 – biochemical, small-molecule microarray, 635 nm fluorescence, primary screen (AID 1105).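 Also: score merges emission near 667 nm and signal to noise per printed spot across three slides.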 Conditions: FSTL3 binding, higher = more signal.
Test [9] deals with Dickkopf-related protein 1 (Homo sapiens) (UniProt O94907). Briefly: small molecules binding DKK1 protein – biochemical, small-molecule microarray, 635 nm fluorescence scan, primary screen (AID 1106).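 Also: score merges emission near 667 nm with signal to noise over three replicate slides.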 Conditions: higher = more signal.
Dickkopf-related protein 1 (Homo sapiens), sequence (O94907 whole entry, looked up): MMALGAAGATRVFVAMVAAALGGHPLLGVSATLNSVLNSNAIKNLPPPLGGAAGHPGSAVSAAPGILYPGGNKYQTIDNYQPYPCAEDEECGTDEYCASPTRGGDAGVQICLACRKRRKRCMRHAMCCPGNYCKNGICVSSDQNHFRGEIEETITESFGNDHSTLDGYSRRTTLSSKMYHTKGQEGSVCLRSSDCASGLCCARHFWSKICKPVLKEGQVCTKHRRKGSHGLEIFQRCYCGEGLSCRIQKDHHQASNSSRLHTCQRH
Test [10] relates to Inhibin beta A chain (activin A). Briefly: small molecules binding activin A – biochemical, small-molecule microarray, 635 nm fluorescence scan, primary screen (AID 1107).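 Also: mouse activin A protein probed at 4.33 µg/mL on printed slides; score merges bound-protein fluorescence near 667 nm with spot signal-to-noise.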 As to conditions: INHBA, higher = more signal.

16 compounds from PubChem BioAssay can be followed below.

Calls of active or inactive are those of the source.

Follistatin-related protein 3 (Homo sapiens), sequence (O95633 whole entry, looked up): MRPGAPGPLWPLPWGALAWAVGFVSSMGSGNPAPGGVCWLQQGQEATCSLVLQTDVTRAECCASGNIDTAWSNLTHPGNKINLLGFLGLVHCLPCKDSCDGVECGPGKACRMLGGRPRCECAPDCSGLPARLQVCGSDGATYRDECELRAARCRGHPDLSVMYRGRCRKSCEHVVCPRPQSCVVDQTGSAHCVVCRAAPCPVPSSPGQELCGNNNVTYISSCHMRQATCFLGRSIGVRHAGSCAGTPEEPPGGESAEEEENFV

Consider `CN1CCC(CCCO)=CC1c1ccc(CN2CCCC2)cc1` (stereo not given), for which the composite z-score in test [1] amounted to 0.988; in test [2] it was 0.331; in test [3], 0.756; in [5], 1.3; in [6] it was 1.3; in test [7], 1.64. Besides, the composite z-score in [8] turned out to be 1.48; in test [9], 1.74; in test [10], 1.86. The z-score in test [4] is 0.873 (inactive).

Regarding `CC(C)N1C(=O)[C@@]2(c3ccc([N+](=O)[O-])cc3)CC(=O)N(CC34CC5CC(CC(C5)C3)C4)[C@@H]2c2ccc(CO)cc21`, the composite z-score in test [1] is -0.732; in [2] it was -0.0981; in [3] it was 0.226; in test [5], -0.51; in test [6], -0.829; in test [7], -1.81. Besides, the composite z-score was -0.603 in test [8], -0.734 in test [9] and 0.0207 in test [10]. In addition, the z-score in test [4] was 0.477 (inactive).

As for `C[C@]1(C(=O)NCc2ccccc2)c2ccccc2C(=O)N(Cc2cc(F)cc(C(F)(F)F)c2)[C@H]1c1ccc(CO)cc1`, the composite z-score is 0.876 in [1]; 0.214 in test [2]; 0.637 in [3]; -0.384 in test [5]; -0.422 in test [6]; -0.505 in test [7]. For the same compound, the values for the composite z-score in test [8], in test [9] and in test [10] were -1.45, -1.21 and -0.185, respectively. For the same compound, in [4], the z-score was -0.102 (inactive).

In the case of `C=CC(=C)C1=CCO[C@@H]1[C@H]1CCCN1S(=O)(=O)c1ccccc1[N+](=O)[O-]`, the composite z-score was 0.487 in [1]; -0.268 in test [2]; -0.268 in [3]; 0.925 in test [5]; 0.168 in test [6]; 0.578 in test [7]. For the same compound, the composite z-score in test [8] amounted to 1.31; in test [9] it was 0.797; in test [10], 1.27. The z-score in test [4] is -0.626 (inactive).

Turning to `CC(C)C(=C=CC[C@@H](O)c1ccccc1OCCO)C[C@@H](O)c1ccccn1`, the composite z-score in test [1] was 1.52; in test [2] it was -0.235; in test [3], -0.448; in test [5], 1.05; in test [6], 0.556; in test [7], 0.141. The composite z-score in test [8] amounted to 0.425; in [9], 0.34; in [10], 0.715. Further, in test [4], the z-score was 0.446 (inactive).

Regarding `Cc1ccc(S[C@]2(C(=O)NC3CC3)CC(=O)N(Cc3ccccc3)[C@@H]2c2ccc(CO)cc2)cc1`, the composite z-score in [1] was 0.325; in [2], 0.224; in test [3] it was 0.892; in test [5], -0.829; in [6], -0.414; in [7], -0.679. For the same compound, the results for the composite z-score in test [8], in test [9] and in [10] were -0.217, 0.539 and 0.194, respectively. The z-score in test [4] was -0.61 (inactive).

Regarding `CO[C@H]1O[C@H](CO)[C@@H](OC(=O)Nc2ccc3c(c2)OCO3)[C@H](OC(=O)Nc2ccccc2)[C@H]1OC(=O)Nc1ccccc1`, the composite z-score in test [1] was 1.48; in [2], 0.132; in [3] it was 0.398; in test [5], 0.892; in test [6] it was 1.29; in test [7], -0.0701. The composite z-score came out at 0.848 in test [8], 0.295 in [9] and 0.395 in test [10]. The z-score in test [4] was 1.89 (inactive).

`COCCCNC(=O)[C@@]1(c2ccc([N+](=O)[O-])cc2)CC(=O)N(CC23CC4CC(CC(C4)C2)C3)[C@@H]1c1ccc(CO)cc1`: the composite z-score in test [1] was 1.61; in test [2], 0.0245; in test [3] it was -0.0133; in test [5], 1.22; in test [6], 1.31; in test [7] it was 0.905. Also, the composite z-score in [8] was found to be 1.48; in test [9], 1.08; in test [10], 0.703. In addition, in test [4], the z-score is 0.00653 (inactive).

Turning to `O=C(OCCF)C1=CCC(c2cccc(Cl)c2)O1` (stereo not given), the composite z-score in test [1] is -0.229; in test [2], -0.0052; in test [3] it was -0.325; in test [5], 0.0899; in test [6] it was 0.644; in [7], 0.119. Moreover, the composite z-score in test [8] is 0.151; in test [9], -0.183; in [10], 0.44. For the same compound, the z-score in test [4] is -0.824 (inactive).

Regarding `CCOC(=O)C[C@H]1[C@H](OC(=O)c2ccc(-c3ccccc3)cc2)[C@@H](NC(=O)c2ccc3ccccc3c2)c2cc(OCCCO)ccc2N1C(=O)Cc1ccc(OC)cc1`, the composite z-score is -0.517 in [1]; -0.0669 in [2]; -0.269 in test [3]; -0.383 in test [5]; 0.247 in [6]; -0.245 in test [7]. For the same compound, the composite z-score in test [8] was 0.368; in test [9], -0.416; in test [10], 0.487. The z-score in test [4] was -0.334 (inactive).

As to `COc1ccccc1CN1C(=O)c2ccccc2[C@@H](C(=O)NCCN2CCOCC2)[C@@H]1c1ccc(CO)cc1`, the composite z-score was 1.5 in [1]; -0.0936 in test [2]; 0.658 in [3]; -0.264 in test [5]; 0.342 in test [6]; -0.502 in [7]. The values for the composite z-score in test [8], in [9] and in test [10] were -0.334, -0.0485 and 0.52, respectively. For the same compound, the z-score in test [4] is -0.468 (inactive).

Turning to `CC(C)c1ccc(NN2C(C(O)c3ccc(N(C)C)cc3)C=CC3C(=O)N(c4ccccc4)C(=O)C32)cc1` (stereo not given), the composite z-score in test [1] stood at 1.24; in test [2], 0.64; in test [3], 0.947; in test [5] it was 0.782; in test [6], 0.267; in [7], 0.0151. The composite z-score was determined as 1.25 in test [8], 0.469 in test [9] and 0.898 in [10]. In addition, the z-score in test [4] was -0.132 (inactive).

For `C=CC[C@@]1(C(=O)N2CCOCC2)N=C(c2ccc(OCCCO)cc2)O[C@@H]1c1ccccc1N=[N+]=[N-]`, the composite z-score in [1] amounted to 0.904; in test [2], 1.01; in [3] it was 1.08; in test [5], 1.31; in test [6], 0.951; in [7], 0.279. In addition, the values for the composite z-score in [8], in [9] and in test [10] were 0.606, 0.174 and 1.16, respectively. Further, the z-score in test [4] was -2.33 (inactive).

`O=C1N(CCS(=O)(=O)c2ccccc2)Cc2ccccc2C[C@]12N=C(c1ccc(OCCCO)cc1)O[C@@H]2c1ccccc1`: the composite z-score in [1] worked out at 1.24; in test [2] it was 0.467; in test [3], 0.655; in test [5], 1.4; in test [6] it was 1.3; in [7] it was 0.477. For the same compound, the figures for the composite z-score in test [8], in [9] and in [10] were 1.18, 0.784 and 1.4, respectively. Also, in test [4], the z-score was -1.46 (inactive).

Take `C=CCOC(=O)[C@H]1[C@@H]2C(=O)O[C@@H](c3ccccc3)[C@@H](c3ccccc3)N2[C@@H](c2ccc(OCCOC(=O)[C@@H]3C[C@@H]4C(=O)NCC(=O)N4[C@@H]3c3ccc(O)cc3)cc2)[C@]12C(=O)Nc1ccccc12`: the composite z-score in [1] was 1.24; in [2] it was -0.206; in [3] it was -0.167; in test [5] it was 1.14; in test [6] it was 1.19; in test [7] it was 0.457. In addition, the composite z-score in test [8] came out at 1.34; in [9], 0.535; in [10] it was 0.217. In addition, the z-score in test [4] was -1.15 (inactive).

Take `CN(C)C(=O)[C@@]1(CCC(=O)OC(C)(C)C)N=C(c2ccc(OCCCO)cc2)O[C@H]1c1ccccc1`: the composite z-score was 1.75 in test [1]; 0.559 in test [2]; 0.401 in test [3]; 0.0744 in test [5]; 0.556 in test [6]; -0.58 in [7]. In addition, the results for the composite z-score in [8], in test [9] and in [10] were -0.725, -0.887 and 0.366, respectively. Besides, the z-score in test [4] was -0.919 (inactive).
